High-throughput results as filed in PubChem BioAssay.
S1P4 ag: agonists of human S1P4 receptor. S1P4-expressing cell line, agonist reporter assay. hit rate 0.35% among 220,000. activation, % at 4.98 µM. O95977; in the data active = activation above about 11%;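 also: 0% = DMSO vehicle and 100% = reference agonist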
S1P4 antagonist: blocks the human S1P4 receptor | O95977 | S1P4-expressing cells, antagonist mode, reporter read-out | inhibition, % at 4.98 µM | hit rate 0.26% among 220,000; in the data active = inhibition above about 29%;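 also: 0% = wells stimulated with agonist and 100% = vehicle wells without agonist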
EP2 modulator: modulators of human EP2 prostaglandin E2 receptor | P43116 | EP2-expressing cells, cAMP HTRF FRET, PGE2 co-stimulation | induction, % at 25 µM | hit rate 0.83% among 260,000 | AID 940;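 active = compounds whose cAMP rise, as percent of the full-agonist control response, exceeds 60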;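 also: rat C6 glioma line stably carrying human EP2 under a CMV promoter; the protocol text gives 20 µM as final concentration; 100% = response of wells given 1 µM PGE2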
S1P3 antagonist: S1P3 (human) receptor antagonism; inhibition, % at 4.98 µM; Q99500; hit rate 0.27% among 170,000; CHO S1P3 NFAT-BLA reporter, FRET fluorescence, antagonist mode;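 active = inhibition above the plate cutoff, the mean inhibition of test wells on that plate plus 3 SD, cut at about 28% in these data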;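 also: cells challenged with S1P at its EC80 of 0.8 µM; blue over green emission ratio from cleaved BLA substrate after 4 h stimulation; 0% = S1P-stimulated wells and 100% = unstimulated DMSO-only wells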
Target sequence (Q99500 whole entry, looked up): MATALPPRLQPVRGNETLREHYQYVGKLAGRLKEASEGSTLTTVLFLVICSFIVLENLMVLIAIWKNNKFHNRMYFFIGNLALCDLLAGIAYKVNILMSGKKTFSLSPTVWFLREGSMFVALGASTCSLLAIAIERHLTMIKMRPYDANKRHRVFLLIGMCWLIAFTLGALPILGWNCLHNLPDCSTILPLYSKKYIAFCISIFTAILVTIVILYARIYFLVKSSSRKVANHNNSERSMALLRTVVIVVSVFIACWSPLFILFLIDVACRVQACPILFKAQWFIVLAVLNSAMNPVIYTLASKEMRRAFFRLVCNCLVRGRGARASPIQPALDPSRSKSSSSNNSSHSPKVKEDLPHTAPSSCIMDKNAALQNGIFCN
PGE2 EP2 inh: EP2 receptor (human) inhibition; P43116; C6 glioma cells expressing human EP2, cAMP TR-FRET; cells stimulated with saturating PGE2; inhibition, % at 25 µM; hit rate 0.52% among 260,000; AID 1422;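 active = percent inhibition above 40 after rounding to a whole number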;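 also: rat C6 glioma host cells with rolipram phosphodiesterase inhibitor present; the protocol text gives 20 µM as final concentration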
* hit, by the source's call; . = no result given. Hits are enriched below; roughly 2% of the tested compounds scored in any of these assays.

SMILES	S1P4 ag	S1P4 antagonist	EP2 modulator	S1P3 antagonist	PGE2 EP2 inh
COc1ccc(CN(Cc2cncn2Cc2ccccc2)CC2CCCO2)cc1 (centres undefined)	.	.	19	.	8
CCc1ccc(NC(=S)N(CCN(C)C)Cc2cc3cc(CC)ccc3[nH]c2=O)cc1	.	.	-51	.	10
Cc1cccc(N2CCN(C(=O)Cn3sc4nc(C)cc(C)c4c3=O)CC2C)c1 (centres undefined)	-1	7	-10	-24	121*
COc1ccc(NC(C)c2cc(Cl)ccc2O)cc1 (centres undefined)	-2	3	-4	63*	9
Nc1cc2nsnc2cc1Br	-2	-9	-201	.	138*
CCc1ccc(-c2csc3ncn(CC(=O)OC(C)C)c(=O)c23)cc1	.	.	29	.	10
COc1cc(/C=N/NC(=O)c2ccc(COc3ccccc3Cl)o2)cc(Br)c1O	1	-17	-68	-12	75*
C=C(C)Cn1c(Cc2ccccc2)nc2ccccc21	.	.	25	.	5
COc1cccc(/C=C/C(=O)c2cccc([N+](=O)[O-])c2)c1	2	14	3	-1	12
Cc1cc2c(cc3c(=O)n(CC(=O)NCc4ccco4)nc(C)n32)o1	.	.	15	.	4
NS(=O)(=O)c1cc(Br)c(N=Nc2ccc(O)c3ncccc23)c(Br)c1	.	.	-17	.	47*
Cc1ccc[n+](-c2nc([O-])sc2C=O)c1	81*	-3	2	-9	5
Cc1cc(C(=O)CSc2nnc(-c3cccnc3)n2-c2ccccc2F)c(C)n1C	27*	-54	-8	-9	5
S=c1[nH]nc(-c2cccc(Br)c2)o1	0	-3	28	30	53*
CCn1cc(CN(CCN(C)C)Cc2ccc(C)o2)c(C)n1	.	.	-44	.	10
Cc1nn(-c2ccccc2)c2sc(C(=O)Nc3nc4c(s3)C(=O)CC(C)(C)C4)cc12	.	.	-17	.	25
COc1cc(Cl)c(C)cc1NC(=O)c1ccc2c(SCC(=O)O)c3c(nc2c1)CCCC3	2	-3	13	7	12
C/C(=N\NC(=S)NCc1ccccc1)c1ccccc1F	0	1	64*	-6	3
Cc1cc(C)c(NC(=O)CSc2nc(COc3ccccc3)nc3ccccc23)c(C)c1	2	-5	40	.	39
CC1=CC(=O)c2ccccc2C1=O	1	-11	-40	-4	46*
Cc1cc(/C=C2\SC(=S)N(C)C2=O)c(C)n1-c1cccc(O)c1	0	6	-94	-17	12
CC(C)(C)C1=NN(CC(=O)NCCc2cnc[nH]2)C(=O)c2cc3ccccc3n2C1	.	.	-17	.	5
Cc1ccc(-c2nc(CNC(=O)COc3ccc4nsnc4c3)no2)cc1	.	.	-20	.	13
O=C(N1CCc2nc(N3CCCC3)[nH]c(=O)c2C1)C1(c2ccccc2)CC1	.	.	-26	.	6
CCc1nn(CC(=O)NC(C)c2ccc(OC)cc2)c(=O)c2cc3ccsc3n12 (centres undefined)	.	.	-6	.	.
SMILES	S1P4 ag	S1P4 antagonist	EP2 modulator	S1P3 antagonist	PGE2 EP2 inh
O=C(c1cccs1)N1N=C(c2ccc(O)cc2)CC1c1ccccc1 (centres undefined)	1	-13	65*	-4	10
C[C@@]12CCC(=O)C=C1CC[C@H]1[C@H]2[C@@H](O)C[C@]2(C)[C@@H]1CC[C@@]2(O)C(=O)COC(=O)C1CCCC1	.	.	-6	.	50*
CC(=O)N1c2ccc3ccccc3c2C(C)CC12CCCCC2 (centres undefined)	-2	5	55	.	4
O=C1OC2(c3ccc(O)cc3Oc3cc(O)ccc32)c2c1c(-c1ccccc1)c(-c1ccccc1)c(-c1ccccc1)c2-c1ccccc1	.	.	5	.	45*
C=CCc1cccc(CNc2nc3ccccc3n2CCC)c1O	-3	7	43	77*	8
COc1cccc2c1C(=O)C=C(C)C2=O	2	-15	-64	-10	21
CCOc1ccccc1C1Nc2ccccc2-c2cc(C)nn21 (centres undefined)	.	.	62*	.	13
CCCc1cc(C(=O)Nc2cc(OC)c(Cl)cc2OC)no1	3	-10	19	-19	.
CC1CCCCN1c1nc(-c2ccncc2)nc2ccccc12 (centres undefined)	-3	2	65*	2	22
CS(=O)(=O)N(CC(=O)NCc1cccnc1)c1cccc(F)c1	.	.	-7	.	7
COc1cccc(N=C2SC(C(=O)Nc3ccccc3F)CC(=O)N2C)c1 (centres undefined)	0	-14	-19	-2	163*
